# Source: PubChem BioAssay (EPA / NIEHS)
# The source made the active and inactive calls. Rule for the calls: active = hit-call score of the fitted dose curve at least 0.9, where 1 is the maximum; inactive = score below 0.9.
# Assays:
# [1] = ATG_E_Box_CIS: Attagene CIS-FACTORIAL HepG2 Assay for human Enhancer Box (E-box) (AID 2282936); details: HepG2 E-box cis-reporter transcription, actives raise or lower the signal
# Method in brief: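 Fluorescent reporter fragments separated by capillary electrophoresis gave the signal; mRNA came from HepG2 cells transfected with cis-element reporters and treated 24 h. Curves fitted bidirectionally relative to DMSO controls.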
# [2] = ATG_M_61_CIS: Attagene CIS-FACTORIAL HepG2 Assay for M61 Transcription Factor (Internal Marker) (AID 2282937); details: HepG2 Attagene CIS-FACTORIAL M61 internal marker reporter; actives raise or lower the signal
# Method in brief: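 Human liver HepG2, transient MRTU transfection (cis promoter elements), 24 h compound. Total RNA → oligo(dT) RT → PCR → FAM label → HpaI → CE. Internal background marker; bidirectional fitting, DMSO = baseline.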
# [3] = ATG_EGR_CIS: Attagene CIS-FACTORIAL HepG2 Assay for human Early Growth Response 1 (EGR1) (AID 2282938); details: HepG2 Attagene CIS-FACTORIAL EGR reporter mRNA; actives raise or lower the signal
# Method in brief: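 Transient transfection of human HepG2 with multiple cis-regulated reporter units, chemical exposure 24 h, total RNA isolated. Reverse transcription, PCR, fluorescent labelling and capillary electrophoresis quantify reporter transcripts; activity fitted bidirectionally against DMSO.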
# [4] = ATG_M_19_CIS: Attagene CIS-FACTORIAL HepG2 Assay for M19 Transcription Factor (Internal Marker) (AID 2282939); details: HepG2 Attagene CIS-FACTORIAL M19 internal marker reporter; actives raise or lower the signal
# Method in brief: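 Background-control endpoint from a multiplexed HepG2 reporter panel. Cells carrying cis-regulated reporter constructs are treated 24 h, then reporter transcripts are amplified, fluorescently labelled and sized by capillary electrophoresis. DMSO defines baseline.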
# [5] = ATG_Ets_CIS: Attagene CIS-FACTORIAL HepG2 Assay for human Erythroblast Transformation Specific (ETS) (AID 2282941); details: HepG2 ETS cis-reporter transcription, actives raise or lower the signal
# Method in brief: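 RT-PCR/capillary electrophoresis fluorescence read-out of reporter mRNA; HepG2 transient multi-reporter transfection; 24 h compound exposure; gain or loss of signal fitted bidirectionally relative to DMSO.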
# [6] = molecular target: Hepatocyte nuclear factor 3-beta (Homo sapiens) (UniProt Q9Y261); experiment: ATG_FoxA2_CIS: Attagene CIS-FACTORIAL HepG2 Assay for human Forkhead box A2 (FOXA2) (AID 2282942); details: HepG2 cis-reporter transcription factor activity, 24 h; actives raise or lower the signal
# Method in brief: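 Transient MRTU transfection of HepG2 liver cells; 24 h treatment; total RNA → oligo(dT) RT → PCR → FAM primer extension → HpaI cut → CE. Bidirectional fit vs DMSO.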
# [7] = ATG_FoxO_CIS: Attagene CIS-FACTORIAL HepG2 Assay for human Forkhead box O (FoxO) (AID 2282943); details: HepG2 Attagene cis-reporter, FoxO element, mRNA; actives raise or lower the signal
# Method in brief: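 Endogenous transcription factor activity read from multiplexed cis-promoter reporter transcripts in transiently transfected HepG2, 24 h after dosing. Reporter RNA measured via RT-PCR plus capillary electrophoresis of FAM-labeled products; gain or loss relative to DMSO.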
# [8] = ATG_GATA_CIS: Attagene CIS-FACTORIAL HepG2 Assay for human GATA Binding Protein (AID 2282944); details: HepG2 GATA cis-element reporter, Attagene multiplex mRNA; actives raise or lower the signal
# Method in brief: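 Endogenous transcription factor activity was captured through cis-promoter-driven reporters in transfected HepG2 cells. After 24 h exposure, reporter transcripts were quantified by RT-PCR with fluorescent capillary electrophoresis, and responses fitted both directions against DMSO.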
# [9] = ATG_GLI_CIS: Attagene CIS-FACTORIAL HepG2 Assay for human Zinc Finger Protein GLI1 (AID 2282945); details: HepG2, Attagene cis-factorial reporter mRNA, GLI element; actives raise or lower the signal
# Method in brief: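 Bidirectional curve fits relative to DMSO, using reporter mRNA levels from RT-PCR plus capillary electrophoresis. Cells were HepG2 transiently carrying cis-regulated reporter constructs, harvested 24 h after dosing.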
# [10] = molecular target: Bile acid receptor (Homo sapiens) (UniProt Q96RI1); experiment: ATG_IR1_CIS: Attagene CIS-FACTORIAL HepG2 Assay for human Nuclear Receptor Subfamily 1 Group H Member 4 (NR1H4), IR1 submotif (AID 2282946); details: IR1 reporter transcription, actives raise or lower the signal
# Method in brief: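 HepG2 cells transiently transfected with multiplexed cis-element reporter units read endogenous transcription factor activity. After 24 h compound exposure, reporter mRNA was quantified by RT-PCR, fluorescent labelling, HpaI digestion and capillary electrophoresis; bidirectional fitting versus DMSO baseline.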
# [11] = ATG_M_32_CIS: Attagene CIS-FACTORIAL HepG2 Assay for M32 Transcription Factor (Internal Marker) (AID 2282949); details: HepG2 Attagene cis-factorial M32 reporter, mRNA; actives raise or lower the signal;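 note: background control marker of the multiplexed CIS panel rather than a real target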
# Method in brief: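 Transient MRTU transfection of HepG2; 24 h compound treatment; TriZol RNA, oligo(dT) RT, reporter PCR, 6-FAM primer extension, HpaI cut, CE. Gain/loss of signal vs DMSO.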
# [12] = ATG_M_06_CIS: Attagene CIS-FACTORIAL HepG2 Assay for M06 Transcription Factor (Internal Marker) (AID 2282950); details: HepG2 Attagene CIS-FACTORIAL M06 internal marker reporter; actives raise or lower the signal
# Method in brief: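 Steps: transfect HepG2 with multiplexed cis-element reporter constructs; dose chemical 24 h; extract RNA with DNase treatment; reverse-transcribe, PCR-amplify, 6-FAM label, HpaI digest; separate fragments by capillary electrophoresis. Activity fitted both directions versus DMSO.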
# [13] = molecular target: Hepatocyte nuclear factor 6 (Homo sapiens) (UniProt Q9UBC0); experiment: ATG_HNF6_CIS: Attagene CIS-FACTORIAL HepG2 Assay for human Hepatocyte Nuclear Factor 6 (HNF6) (AID 2282952); details: HepG2 Attagene cis-factorial HNF6 reporter transcription; actives raise or lower the signal
# Method in brief: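 Endogenous transcription factor activity in human HepG2 liver cells was captured through cis-regulated reporter constructs. After 24 h treatment, reporter mRNA was measured by RT-PCR with capillary electrophoresis, and activity was fitted in both directions relative to DMSO.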
# [14] = ATG_MRE_CIS: Attagene CIS-FACTORIAL HepG2 Assay for human Metal Responsive Element (MRE) (AID 2282954); details: HepG2 MRE cis-reporter transcription, Attagene multiplex; actives raise or lower the signal
# Method in brief: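 Multiplexed cis-reporter assay in human HepG2 liver cells, 24 h incubation with test chemical. Reporter transcripts measured by RT-PCR and capillary electrophoresis; values from bidirectional curve fitting versus DMSO.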
# [15] = ATG_ISRE_CIS: Attagene CIS-FACTORIAL HepG2 Assay for human Interferon Regulatory Factor 1 (IRF1) binding to an Interferon-Stimulated Response Element (ISRE) (AID 2282948); details: HepG2 ISRE cis-reporter (Attagene), mRNA transcription readout; actives raise or lower the signal
# Method in brief: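 Read-out: fluorescent RT-PCR products resolved by capillary electrophoresis, reporting endogenous transcription factor activity via ISRE-driven reporter mRNA in transfected HepG2 cells dosed for 24 h; gain or loss fitted relative to DMSO.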
# [16] = molecular target: Hypoxia-inducible factor 1-alpha (Homo sapiens) (UniProt Q16665); experiment: ATG_HIF1a_CIS: Attagene CIS-FACTORIAL HepG2 Assay for human Hypoxia Inducible Factor 1 (HIF1A) (AID 2282951); details: HepG2 Attagene cis-factorial HIF1a reporter transcription; actives raise or lower the signal
# Method in brief: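 Transient MRTU transfection of human HepG2 liver cells, 24 h compound treatment, then total RNA isolation, oligo(dT) reverse transcription, PCR amplification, fluorescent labelling and capillary electrophoresis of reporter fragments. Gain or loss relative to DMSO.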
# [17] = molecular target: Heat shock factor protein 1 (Homo sapiens) (UniProt Q00613); experiment: ATG_HSE_CIS: Attagene CIS-FACTORIAL HepG2 Assay for human Heat Shock Transcription Factor 1 (HSE) (AID 2282953); details: HepG2 HSE cis-reporter, Attagene RNA transcription; actives raise or lower the signal
# Method in brief: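 Cells were transfected with cis-element-driven reporter constructs, dosed for 24 h, then total RNA was reverse-transcribed and reporter cDNA amplified, FAM-labelled and digested with HpaI. Fragments were resolved by capillary electrophoresis; gain or loss was fitted against DMSO.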
# [18] = ATG_PBREM_CIS: Attagene CIS-FACTORIAL HepG2 Assay for human Phenobarbital-responsive Enhancer Module (PBREM) (AID 2282955); details: HepG2 PBREM cis-reporter, Attagene multiplexed transcription; actives raise or lower the signal
# Method in brief: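 Endogenous transcription factors in human liver HepG2 cells drive a PBREM cis-element reporter, whose transcript level after 24 h treatment is quantified by RT-PCR with capillary electrophoresis; activity fitted in both directions against DMSO.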
# [19] = ATG_GRE_CIS: Attagene CIS-FACTORIAL HepG2 Assay for human Glucocorticoid Response Elements (GRE) (AID 2282947); details: HepG2 GRE cis-reporter, Attagene multiplex mRNA; actives raise or lower the signal
# Method in brief: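 Multiplexed cis-reporter mRNA induction, HepG2, 24 h post-dose. RT-PCR, FAM-labelled, HpaI-digested amplicons by CE. Bidirectional fit vs DMSO.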
# Chain of Hypoxia-inducible factor 1-alpha (Homo sapiens) (Q16665 whole entry, looked up, the tested form may be a part): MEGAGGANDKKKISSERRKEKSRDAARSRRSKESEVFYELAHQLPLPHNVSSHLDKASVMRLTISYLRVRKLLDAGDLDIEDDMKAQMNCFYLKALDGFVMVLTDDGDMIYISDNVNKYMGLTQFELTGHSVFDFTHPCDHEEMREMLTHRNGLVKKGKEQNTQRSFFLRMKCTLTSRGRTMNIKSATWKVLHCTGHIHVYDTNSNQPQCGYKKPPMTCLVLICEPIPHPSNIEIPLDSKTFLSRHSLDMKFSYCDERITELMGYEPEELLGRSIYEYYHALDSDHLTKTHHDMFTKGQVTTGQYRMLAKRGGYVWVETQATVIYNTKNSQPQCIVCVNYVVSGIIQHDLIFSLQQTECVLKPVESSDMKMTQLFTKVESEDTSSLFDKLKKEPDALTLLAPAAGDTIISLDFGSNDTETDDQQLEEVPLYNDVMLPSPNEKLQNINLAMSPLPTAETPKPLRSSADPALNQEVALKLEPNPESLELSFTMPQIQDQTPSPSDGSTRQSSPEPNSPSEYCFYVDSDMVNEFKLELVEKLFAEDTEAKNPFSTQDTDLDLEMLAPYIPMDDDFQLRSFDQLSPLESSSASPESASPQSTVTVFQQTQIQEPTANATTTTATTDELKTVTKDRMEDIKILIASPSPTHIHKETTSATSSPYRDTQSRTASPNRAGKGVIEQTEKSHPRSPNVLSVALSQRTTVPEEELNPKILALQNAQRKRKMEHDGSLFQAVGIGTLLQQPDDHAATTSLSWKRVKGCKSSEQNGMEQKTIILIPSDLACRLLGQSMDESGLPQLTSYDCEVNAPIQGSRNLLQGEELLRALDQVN
# Chain of Hepatocyte nuclear factor 3-beta (Homo sapiens) (Q9Y261 whole entry, looked up): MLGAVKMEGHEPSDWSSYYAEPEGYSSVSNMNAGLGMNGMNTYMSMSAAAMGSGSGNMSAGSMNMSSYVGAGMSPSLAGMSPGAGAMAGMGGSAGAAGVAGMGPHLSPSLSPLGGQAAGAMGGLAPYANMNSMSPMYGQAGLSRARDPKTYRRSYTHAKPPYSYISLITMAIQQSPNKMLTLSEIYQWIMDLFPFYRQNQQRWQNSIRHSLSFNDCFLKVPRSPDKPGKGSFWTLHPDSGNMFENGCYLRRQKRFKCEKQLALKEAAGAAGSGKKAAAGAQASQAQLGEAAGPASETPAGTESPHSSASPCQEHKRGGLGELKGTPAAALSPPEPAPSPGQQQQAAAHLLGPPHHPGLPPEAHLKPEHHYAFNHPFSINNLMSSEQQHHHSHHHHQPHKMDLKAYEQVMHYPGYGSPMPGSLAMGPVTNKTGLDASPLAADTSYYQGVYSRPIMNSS
# Chain of Hepatocyte nuclear factor 6 (Homo sapiens) (Q9UBC0 whole entry, looked up): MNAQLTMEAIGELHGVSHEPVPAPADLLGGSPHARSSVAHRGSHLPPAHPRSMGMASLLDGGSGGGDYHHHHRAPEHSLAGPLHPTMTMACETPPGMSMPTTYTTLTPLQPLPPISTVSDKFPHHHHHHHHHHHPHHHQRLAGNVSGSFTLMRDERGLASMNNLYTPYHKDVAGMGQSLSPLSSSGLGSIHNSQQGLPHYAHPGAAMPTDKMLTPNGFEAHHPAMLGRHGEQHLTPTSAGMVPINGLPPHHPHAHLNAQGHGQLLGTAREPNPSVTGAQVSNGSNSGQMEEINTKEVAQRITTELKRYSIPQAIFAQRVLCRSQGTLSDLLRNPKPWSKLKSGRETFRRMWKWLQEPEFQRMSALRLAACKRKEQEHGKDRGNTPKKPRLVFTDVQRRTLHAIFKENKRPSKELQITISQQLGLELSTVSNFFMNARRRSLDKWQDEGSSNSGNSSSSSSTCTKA
# Chain of Heat shock factor protein 1 (Homo sapiens) (Q00613 whole entry, looked up, the tested form may be a part): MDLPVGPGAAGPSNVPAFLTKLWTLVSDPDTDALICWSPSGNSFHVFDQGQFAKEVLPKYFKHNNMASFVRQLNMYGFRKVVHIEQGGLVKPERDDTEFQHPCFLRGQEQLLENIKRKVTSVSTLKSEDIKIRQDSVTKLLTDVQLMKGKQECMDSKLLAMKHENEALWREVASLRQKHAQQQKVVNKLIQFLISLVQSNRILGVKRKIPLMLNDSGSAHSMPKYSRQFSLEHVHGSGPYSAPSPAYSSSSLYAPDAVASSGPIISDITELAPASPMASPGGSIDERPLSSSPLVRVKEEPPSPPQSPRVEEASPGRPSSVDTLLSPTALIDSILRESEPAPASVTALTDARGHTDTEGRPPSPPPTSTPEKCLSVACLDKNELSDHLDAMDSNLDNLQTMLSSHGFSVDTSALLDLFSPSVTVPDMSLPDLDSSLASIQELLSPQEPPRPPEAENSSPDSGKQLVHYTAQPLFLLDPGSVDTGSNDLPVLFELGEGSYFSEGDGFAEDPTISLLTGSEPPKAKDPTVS
# Chain of Bile acid receptor (Homo sapiens) (Q96RI1 whole entry, looked up): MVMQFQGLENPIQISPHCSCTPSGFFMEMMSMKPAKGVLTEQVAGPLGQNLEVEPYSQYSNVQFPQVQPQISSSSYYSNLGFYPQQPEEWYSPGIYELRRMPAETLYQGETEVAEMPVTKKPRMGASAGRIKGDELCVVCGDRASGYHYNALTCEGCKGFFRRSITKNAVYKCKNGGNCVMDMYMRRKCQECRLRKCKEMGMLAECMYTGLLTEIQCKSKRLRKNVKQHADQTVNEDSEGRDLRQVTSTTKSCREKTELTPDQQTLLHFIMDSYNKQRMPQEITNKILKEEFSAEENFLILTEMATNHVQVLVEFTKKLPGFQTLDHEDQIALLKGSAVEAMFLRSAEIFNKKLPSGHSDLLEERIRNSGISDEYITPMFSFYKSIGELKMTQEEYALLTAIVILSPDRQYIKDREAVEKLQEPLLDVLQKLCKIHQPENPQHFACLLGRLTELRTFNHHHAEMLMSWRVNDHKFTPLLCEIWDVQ
Compound,outcome [1],outcome [2],outcome [3],outcome [4],outcome [5],outcome [6],outcome [7],outcome [8],outcome [9],outcome [10],outcome [11],outcome [12],outcome [13],outcome [14],outcome [15],outcome [16],outcome [17],outcome [18],outcome [19],AC50 [11]
O=C1NC2NC(=O)NC2N1 (stereo unspecified),inactive,inactive,inactive,inactive,inactive,inactive,inactive,inactive,inactive,inactive,inactive,inactive,inactive,inactive,,,,,,
COc1ccccc1[N+](=O)[O-],inactive,inactive,inactive,inactive,inactive,inactive,inactive,inactive,inactive,inactive,inactive,inactive,inactive,inactive,inactive,inactive,inactive,inactive,,
O=c1[nH]c(=O)c2cn[nH]c2[nH]1,inactive,inactive,inactive,inactive,inactive,inactive,inactive,inactive,inactive,,inactive,inactive,inactive,inactive,inactive,inactive,inactive,inactive,inactive,
BrCc1cccc(Oc2ccccc2)c1,inactive,inactive,inactive,inactive,inactive,inactive,inactive,inactive,inactive,,inactive,inactive,inactive,,inactive,inactive,inactive,inactive,inactive,
COc1cc([C@@H]2c3cc4c(cc3[C@@H](O[C@@H]3O[C@@H]5CO[C@@H](C)O[C@H]5[C@H](O)[C@H]3O)[C@H]3COC(=O)[C@H]23)OCO4)cc(OC)c1O,inactive,inactive,inactive,inactive,inactive,inactive,inactive,inactive,inactive,inactive,inactive,inactive,inactive,inactive,inactive,inactive,inactive,inactive,,
CCCCCCC(=O)c1ccccc1,inactive,inactive,inactive,inactive,inactive,inactive,inactive,inactive,inactive,inactive,inactive,inactive,inactive,inactive,,inactive,inactive,inactive,,
CCCCOC(=O)CCCCCCCC(=O)OCCCC,inactive,inactive,inactive,inactive,inactive,inactive,inactive,inactive,inactive,inactive,inactive,inactive,inactive,inactive,,inactive,inactive,inactive,,
CCCSc1ccc2nc(NC(=O)OC)[nH]c2c1,inactive,inactive,inactive,inactive,inactive,inactive,inactive,inactive,inactive,,inactive,inactive,inactive,inactive,inactive,inactive,inactive,inactive,inactive,
CC(C)CCOC(=O)c1ccccc1,inactive,inactive,inactive,inactive,inactive,inactive,inactive,inactive,inactive,inactive,inactive,inactive,inactive,inactive,inactive,inactive,inactive,inactive,,
O=C(O)CCCCCCCCCCCC(=O)O,inactive,inactive,inactive,inactive,inactive,inactive,inactive,inactive,inactive,inactive,inactive,inactive,inactive,inactive,inactive,inactive,inactive,,,
CN1CCOCC1,inactive,inactive,inactive,inactive,inactive,inactive,inactive,inactive,inactive,,,inactive,inactive,inactive,inactive,inactive,inactive,inactive,inactive,100 µM (active)
COS(=O)(=O)O,inactive,inactive,inactive,inactive,inactive,inactive,inactive,inactive,inactive,inactive,inactive,inactive,inactive,,inactive,inactive,,inactive,,
